An excerpt weighted towards active compounds, which were near 15% of everything screened.
VP16 counter = counter-screen for ROR gamma inhibitors: Gal4-VP16 reporter; Drosophila S2 Gal4-VP16 UAS-luciferase, luminescence, 20 h; Potency, µM (doses to about 53.6 µM), without a hit: at the highest dose activity, negative = inhibition, actives largely listed as inhibitors; actives 3.5% (n = 310,000); AID 2546;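 further: Gal4-VP16 expression switched on by copper sulfate through the metallothionein promoter; nearly all actives have a fitted effect of over 50% in size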
DT40 TDP1 no CPT = qHTS for Inhibitors of human tyrosyl-DNA phosphodiesterase 1 (TDP1): qHTS in cells in absence of CPT; DT40 Tdp1-/- hTDP1 cells, no CPT, ATP luminescence, 48 h; Potency, µM (doses to about 46.2 µM), for the others: at the highest dose activity change, negative = growth inhibition, hits mostly inhibitors; actives 15% (n = 420,000); AID 686978, 2013; further: nearly all actives have a fitted effect of over 55% in size
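No-CPT arm: Tdp1-/-;hTDP1 DT40 cells (400/well) plus compounds, incubated ≥48 hr at 37 °C. Readout CellTiter-Glo luminescence.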
ALOX12 inh = ALOX12 (human) lipoxygenase inhibition | purified 12hLO, xylenol orange hydroperoxide absorbance | Potency, µM (doses to about 108 µM), without a hit: at the highest dose activity change, negative = inhibition, actives largely listed as inhibitors | actives 1.1% (n = 580,000)
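Purified human 12hLO at 150 nM in 25 mM Hepes, 0.01% Triton X-100, pH 7.0, preincubated 15 min at room temperature with compound. Reaction started with 40 uM arachidonic acid, 30 min at room temperature. Hydroperoxide measured by Fe-xylenol orange, 573/405 nm absorbance ratio.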
ELG1 repair inh = blocks ELG1-dependent DNA repair in HEK293T cells. HEK293T ELG1-luciferase reporter, luminescence, 16 h; DNA damage induced by 5-fluorouridine. Potency, µM (top dose mostly 46.1 µM), inactives show top-dose activity change, negative = inhibition, most hits filed as inhibitors. actives 2.3% (n = 330,000). AID 504467; further: nearly all actives have a fitted effect of over 55% in size
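Overnight (16 hr) co-exposure of 2,000 cells/well to 5-fluorouridine and compound at 37 °C preceded detection. Luciferase was quantified via ONE-Glo luminescence; loss of signal denotes inhibition.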
DT40 TDP1 CPT = DT40-hTDP1 cell growth loss with CPT; chicken DT40 Tdp1-/-;hTDP1 cells + 20 nM CPT, ATP luminescence, 48 h; Potency, µM (top dose mostly 46.2 µM), without a hit: at the top dose activity change, negative = growth inhibition, most hits filed as inhibitors; actives 12% (n = 420,000); further: nearly all actives have a fitted effect of over 55% in size
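Cell growth measured by CellTiter-Glo luminescence after a minimum 48 h, 37 C compound exposure with 20 nM CPT in Tdp1-knockout DT40 cells stably expressing hTDP1, seeded 400/well; qHTS titration format.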
RORgamma inh = blocks mouse ROR gamma transcriptional activity | P51450 | Drosophila S2 Gal4-RORgamma UAS-luciferase reporter, 20 h | Potency, µM (top dose mostly 53.6 µM), for inactives: top-dose activity change, negative = inhibition, hits mostly inhibitors | actives 5.4% (n = 310,000) | AID 2551; further: nearly all actives have a fitted effect of over 60% in size
Target sequence (P51450 whole entry, looked up, the tested form may be a part): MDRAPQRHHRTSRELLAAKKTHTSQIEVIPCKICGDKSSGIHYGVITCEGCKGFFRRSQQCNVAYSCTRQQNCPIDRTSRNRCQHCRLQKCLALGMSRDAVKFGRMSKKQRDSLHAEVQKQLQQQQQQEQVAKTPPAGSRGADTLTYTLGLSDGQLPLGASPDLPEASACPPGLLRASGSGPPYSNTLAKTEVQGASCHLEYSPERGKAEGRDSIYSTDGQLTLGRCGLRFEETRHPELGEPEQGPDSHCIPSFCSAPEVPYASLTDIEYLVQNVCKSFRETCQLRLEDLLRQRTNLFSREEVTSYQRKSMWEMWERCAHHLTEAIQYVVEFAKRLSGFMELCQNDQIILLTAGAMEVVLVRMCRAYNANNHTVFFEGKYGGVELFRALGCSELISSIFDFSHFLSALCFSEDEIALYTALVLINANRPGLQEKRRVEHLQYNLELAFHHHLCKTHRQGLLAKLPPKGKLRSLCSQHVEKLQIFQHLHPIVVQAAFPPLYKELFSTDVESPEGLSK
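ROR gamma transcriptional activity was tracked as Gal4-UAS luciferase output in stably transfected Drosophila Schneider cells, with compound added 1 hr before 700 uM copper sulfate induction and a 20 hr ambient-temperature incubation.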
An asterisk follows results filed as active; ? = inconclusive; . = no result given; [ ] = remark or other dose. The call rests on the fitted dose curve; in most records, active means well fitted curve in the direction sought with a large enough effect; inconclusive means small, poorly fitted or top-dose-only effect, or another doubt; inactive means no such curve, though single readings can be large; an effect the other way counts as inactive or inconclusive. On the % scale 0 is the no-effect control and ±100 the full control effect; potency means the concentration at half of the fitted maximal effect.

SMILES	VP16 counter	DT40 TDP1 no CPT	ALOX12 inh	ELG1 repair inh	DT40 TDP1 CPT	RORgamma inh
C=CCn1c(=O)/c(=C/c2ccc(F)cc2)s/c1=C(\C#N)c1nnc2n1CCCCC2	0.5%	16.4µM*	8.2%	?	23.1µM*	-11.8%
CCC[C@H]1[C@@H](NC(=O)Nc2ccc(C)cc2)CC[C@@]23CCCN2C(=O)CCC[C@@H]13	.	.	-5.5%	.	.	.
CC1=C(C(=O)OCc2ccccc2)C(c2ccccc2OC(F)F)NC(=O)N1 (centres undefined)	-4.1%	?	-5.5%	?	29.1µM*	7.7%
CC(C(=O)Nc1cc(C(F)(F)F)ccc1Cl)n1nnc2sc3c(c2c1=O)CCCC3 (centres undefined)	.	16.4µM*	-6.7%	.	23.1µM*	.
Cc1cccc(NC(=S)Nc2ccccn2)c1	6.31µM*	8.2µM*	28.2µM*	?	?	0.501µM*
CSc1ccc(CN2CCC2(C)C(=O)Nc2cccc(Oc3ccccc3)c2)cc1 (centres undefined)	.	14.6µM*	6.3%	.	18.4µM*	.
CCCn1c(-c2cccc(F)c2)nc2c1c(=O)[nH]c(=O)n2Cc1ccccc1	21.4%	-19.0%	-12.5%	-1.2%	-10.7%	-6.2%
O=C(NCc1cccnc1)[C@@H]1C[C@@H](O)CN1C1CCN(C(=O)c2cc3ccccc3[nH]2)CC1	.	.	-10.0%	.	.	.
COc1ccc(N2CCN(C(c3nnnn3CCc3ccccc3)C(C)C)CC2)cc1 (centres undefined)	-0.4%	18.4µM*	0.0%[57.4 µM]	?	13µM*	3.8%
CCOc1ccc(S(=O)(=O)Nc2ccc(F)cc2)c(C)c1C	17.8µM*	20.6µM*	?	?	25.9µM*	?
CC(C)C[C@H](NC(=O)c1nc[nH]c1C(=O)N1CCN(c2ccccc2)CC1)C(=O)OCc1ccccc1	?	-13.5%	8.3%	-0.1%	-29.9%	5.01µM*
O=C(NC1CCC(C(F)(F)F)CC1)c1ccc(Cl)nc1 (centres undefined)	.	.	-6.3%	.	.	.
COc1ccc(NC(=O)c2ccco2)cc1NC(=O)c1ccccc1F	4.3%	-15.4%	-20.7%	17.3%	-7.4%	15.1%
C/C(N)=C(/C#N)C(=O)CSc1nnc(SCc2ccc(Cl)cc2)s1	?	16.4µM*	-54.5%	?	13µM*	-27.3%
CCOc1ccc(Cl)cc1-c1cc(C(=O)NC(C)C)[nH]n1	.	?	1.6%	.	?	.
Cc1ccccc1CSCC(=O)NC(=O)NCc1ccco1	?	-1.2%	?	-7.8%	-0.8%	12.8%
CCc1noc(-c2ccn3c(CNC(=O)c4ccccc4Cl)nnc3c2)n1	.	.	12.8%	.	.	.
COc1ccc(Oc2cn[nH]c2-c2ccc(OCC(=O)NN)cc2O)cc1	-0.5%	-25.6%	0.0%	5.9%	?	-14.6%
c1ccc(COc2cccc(CNCc3ccccn3)c2)cc1	-18.7%	-14.9%	12.2%	-14.6%	?	11.2µM*
COc1ccc(S(=O)(=O)Nc2cc3c(cc2C(C)=O)OCO3)cc1	-3.8%	4.61µM*	-0.1%	7.5%	10.3µM*	-31.1%
COCCNC(=O)Cn1cc2c(n1)-c1c(oc(C(=O)N3CCCC3)c1C)CC2	.	-1.9%	0.0%	.	-22.6%	.
NC(=S)NN=C1c2ccccc2-c2cc(Br)ccc21	.	3.66µM*	39.8µM*	.	5.17µM*	.
COCCNc1nc(NCCOc2ccccc2Cl)c2sccc2n1	.	16.4µM*	?	.	13µM*	.
Cc1ccc(-c2n[nH]c(=S)n2/N=C/c2ccncc2)cc1	?	?	?	-12.9%	-1.0%	11.2µM*
CC(C)(NS(=O)(=O)OCC(Cl)(Cl)Cl)c1ccccc1	-2.2%	-4.2%	2.6%	7.1%	-22.7%	3.7%
SMILES	VP16 counter	DT40 TDP1 no CPT	ALOX12 inh	ELG1 repair inh	DT40 TDP1 CPT	RORgamma inh
COCCn1cc(CN2CCN(Cc3cccc(F)c3)CC2)ccc1=O	.	.	53.9%	.	.	.
O=C(C1CCC1)N1c2ccccc2CC1c1noc(C2CCOCC2)n1 (centres undefined)	.	.	43.1%	.	.	.
COc1ccc(NC(=O)c2cc(-c3ccccc3OC)on2)cc1	-13.9%	2.82µM*	9.8%	?	2.82µM*	-20.3%
CC(C)Oc1ccc(CCC(=O)N/N=C/c2ccncc2)cc1	-5.5%	?	-39.6%	-7.3%	-29.4%	20µM*
Cc1noc(C)c1C(=O)Nc1nc(-c2ccc(F)cc2)cs1	.	-15.9%	0.0%	3.4%	-12.7%	.
O=c1ccn([C@@H]2O[C@H](COP(=O)(O)O)[C@@H](O)[C@H]2O)c(=O)[nH]1	.	-21.1%	-1.2%	.	?	.
Cc1nc2ccc(NC(=O)c3ccc(Br)o3)cc2s1	-1.7%	?	-3.0%	?	-15.6%	?
Cc1[nH]c2ccccc2c1C1(O)C(=O)N(Cc2ccccc2)c2ccc(Br)cc21 (centres undefined)	.	4.61µM*	?	.	4.11µM*	.
c1ccc2c(c1)oc1c(NCC3CCCO3)ncnc12 (centres undefined)	-0.6%	18.4µM*	?	?	?	?
CC(OCC(O)CN(C)Cc1nc2ccccc2c(=O)[nH]1)c1ccc(Cl)cc1 (centres undefined)	-12.3%	?	-12.4%	?	18.4µM*	?
CCOc1ccc2nc(NC3=NC(c4ccc(OC)cc4)CC(=O)N3)nc(C)c2c1 (centres undefined)	?	20.6µM*	?	?	23.1µM*	?
CCCOc1ccc(NC(=O)C(CC)CC)c2cccnc12	.	.	31.0%	.	.	.
CCN(CC1CCCO1)C(=O)c1cc(COc2ccccc2SC)on1 (centres undefined)	-15.3%	20.6µM*	306.1%	21.4%	16.4µM*	-28.1%
CCS(=O)(=O)c1oc(-c2ccc(F)cc2)nc1S(=O)(=O)c1ccccc1	.	0.581µM*	-13.9%	.	0.259µM*	.
CCCCNC(=O)c1cc(-c2ccccc2)sc1N	.	16.4µM*	?	.	14.6µM*	.
N#C/C(=C/c1ccc(Sc2nc3ccccc3[nH]2)o1)c1ccccc1F	?	16.4µM*	10.9%	?	20.6µM*	9.4%
C/C=C/c1ccc(OCCn2nnc3ccccc32)c(OC)c1	?	14.6µM*	0.0%	?	18.4µM*	?

From PubChem BioAssay
